# Source: PubChem
# An excerpt weighted towards active compounds, which were near 1.3% of everything screened.
# AMA1-RON2 inh: disrupts binding of P. falciparum AMA1 to RON2; 360,000 compounds, 0.2% hits; AlphaScreen AMA1-biotinylated RON2 peptide binding; Potency, µM (series often up to 58.2 µM), usual class: inhibitors; note: nearly all actives have a fitted effect of over 45% in size
#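 AMA1 (3D7) with his tag at 25 nM final met compounds first, then biotinylated RON2 peptide at 25 nM; detection used donor plus acceptor beads, 10 µg/mL apiece, read by AlphaScreen after 30 min at room temperature.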
# Giardia FBPA inh: inhibitors of Giardia lamblia fructose-1,6-bisphosphate aldolase | A8B2U2 | AID 2451 | 290,000 compounds, 0.71% hits | Potency, µM (titrated, usually from 59.6 µM), usual class: inhibitors | purified Giardia FBPA; note: nearly all actives have a fitted effect of over 55% in size
#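 Giardia FBPA (40 nM reagent) was preincubated 10 min at RT with compound (up to 57.5 uM final), then substrate plus GAPDH/TPI/NAD/arsenate coupling system with diaphorase/resazurin was added; resorufin fluorescence (525/598 nm) was read after 20 min.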
# AmpC detergent: blocks E. coli AmpC beta-lactamase in detergent assay; AID 485294; P00811; AmpC hydrolysis of nitrocefin, absorbance 480 nm, 0.01% Triton; Potency, µM (titrated, usually from 114 µM), actives largely listed as inhibitors; 370,000 compounds, 0.041% hits; note: nearly all actives have a fitted effect of over 25% in size
# Target sequence (P00811 whole entry, looked up): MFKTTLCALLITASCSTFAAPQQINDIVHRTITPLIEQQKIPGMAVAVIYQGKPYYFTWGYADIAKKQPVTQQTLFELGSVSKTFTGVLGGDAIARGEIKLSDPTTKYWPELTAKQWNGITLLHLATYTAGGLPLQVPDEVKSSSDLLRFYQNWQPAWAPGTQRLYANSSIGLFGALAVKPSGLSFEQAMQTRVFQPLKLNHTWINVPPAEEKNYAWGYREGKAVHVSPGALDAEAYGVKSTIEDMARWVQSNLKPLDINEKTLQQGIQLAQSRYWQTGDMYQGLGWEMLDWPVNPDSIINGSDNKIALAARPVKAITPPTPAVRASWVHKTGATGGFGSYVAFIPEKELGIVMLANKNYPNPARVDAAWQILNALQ
#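 AmpC (5.3 nM in the dispensed reagent) in 20 mM phosphate pH 7.0 with 0.01% (detergent screen) or 0.0001% Triton X-100 was preincubated with compounds for 15 min at room temperature. Nitrocefin was then added from an 800 uM solution, and hydrolysis was followed at 480 nm.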
# LmPK inh: blocks Leishmania mexicana pyruvate kinase activity; Q27686; purified LmPK, Kinase-Glo ATP luminescence, 1 h; Potency, µM (doses to about 57.5 µM), most hits filed as inhibitors; 290,000 compounds, 0.37% hits
#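 Kinase-Glo luminescence read after 1 h RT reaction of 0.1 nM LmPK with 0.5 mM PEP and 0.1 mM ADP. Activity scaled between uninhibited and enzyme-free controls.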
# AmpC inh no detg: inhibitors of E. coli AmpC beta-lactamase without detergent. 330,000 compounds, 0.52% hits. AID 485341. P00811. AmpC nitrocefin hydrolysis, absorbance 480 nm, 0.0001% Triton. Potency, µM (doses to about 57.1 µM), most hits filed as inhibitors; note: nearly all actives have a fitted effect of over 20% in size
#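 20 mM phosphate pH 7.0 + 0.01% (detergent screen) or 0.0001% Triton X-100; 5.3 nM AmpC reagent; cpd preinc 15 min RT; nitrocefin (800 uM stock) to start; A480 q20 s × 4 min; Activity was normalised to no-enzyme and no-compound control wells.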
# Hits are given with their value; - = inactive; ? = inconclusive; . = no result shown; ! = not confirmed by another sample; [ ] = remark or other dose. Calls come from the whole dose curve; as a rule, active = well fitted curve in the direction sought with a large enough effect; inconclusive = small, poorly fitted or top-dose-only effect, or another doubt; inactive = no such curve, though single readings can be large; an effect the other way counts as inactive or inconclusive.
SMILES,AMA1-RON2 inh,Giardia FBPA inh,AmpC detergent,LmPK inh,AmpC inh no detg
Cc1cc(NS(=O)(=O)c2ccc(NC(=O)c3ccccc3F)cc2)no1,-,.,.,.,-
CN(C)c1ccc(/C=C(\C#N)c2ccccn2)cc1,-[11.6 µM],-,?,10µM,-
COc1cc(Cl)c(C)cc1NC(=O)CSc1sc2c(O)cc(=O)[nH]c2c1C#N,-,-,-,-,1.58µM
COc1cc(NC(=O)CSc2nc3ccccc3cc2C)c(C(=O)O)cc1OC,-,-,-,-,-
Cc1ccc(NC(=O)C(C)OC(=O)CCN=C2NS(=O)(=O)c3ccccc32)cc1 (configuration not stated),-,.,?,.,-
COc1ccc(C)cc1NC(=O)Nc1ccc2c(c1)CCC2,-,.,-,-,?
CNC(=O)C1(C(F)(F)F)C/C(=C\Cc2ccccc2)CCCO1 (configuration not stated),.,-,.,.,.
Cc1ccc(S(=O)(=O)C(CNC(=O)C(=O)NCc2ccc(Cl)cc2)c2cccs2)cc1 (configuration not stated),.,.,-,.,.
Cc1nc2oc3ccc(Cl)cc3c(=O)c2cc1C(=O)O,-,-,-,-,-
CCN1CCCc2cc(CN(CCN3CCOCC3)C(=O)Nc3ccc(C)c(C)c3)ccc21,11µM,-,?,-,-
Cc1cn2c(-c3ccc(Cl)cc3)nnc2s1,-,-,-,-,20µM
COc1cc(/C=C2\SC(=S)N(Nc3ccccc3)C2=O)ccc1O,?,-,-,-,-
CCOC(=O)c1c(C)n(Cc2ccc(F)cc2)c2ccc(O)cc12,-,-,-,18µM,-
CC(C)=CCn1c2ccc(NC(=S)NC3CC3)cc2c(=O)n1C,-,.,.,.,.
CN1CCN(CCCN2c3ccccc3Sc3ccc(Cl)cc32)CC1,16µM!,?,-,-,-
O=C(O)c1ccc(N/N=C/c2ccc3c(c2)OCO3)cc1,-,-,-,10µM,-
C[C@H]1CN(S(=O)C(C)(C)C)[C@H](CCO)/C1=C\c1ccccc1 (some centres not stated),-,.,.,.,.
CC(C)CC(NC(=O)C(Cc1ccc(OCc2ccccc2)cc1)NC(=O)OC(C)(C)C)C(N)=O (configuration not stated),-,-,-,-,7.08µM
O=C(O)/C=C/C(=O)Nc1ccc(C2(c3ccc(NC(=O)/C=C/C(=O)O)cc3)c3ccccc3-c3ccccc32)cc1,-,-,-,-,12.6µM
COC(=O)CS(=O)(=O)c1nc2ccccc2nc1N1CCCCC1,.,.,-,.,.
Cc1cccc(N2CCN(S(=O)(=O)c3ccc(-c4cc(C(F)(F)F)on4)s3)CC2)c1C,.,.,-,.,.
Cc1nc(N2CCOCC2)c2nc(-c3ccccc3)n(CCN3CCOCC3)c2n1,.,-,.,.,.
COc1ccc(N2CSC3=C(C#N)C(c4cc(OC)ccc4OC)CC(=O)N3C2)c(OC)c1 (configuration not stated),-,1.58µM,?,-,-
COc1ccccc1N1CCN(S(=O)(=O)c2c(C)sc3ncn(CC(=O)Nc4ccc(C)cc4Br)c(=O)c23)CC1,.,.,-,.,.
CCN1/C(=C2/SC(=S)N(C)C2=O)C=Cc2cc(C)ccc21,-,.,.,.,.
SMILES,AMA1-RON2 inh,Giardia FBPA inh,AmpC detergent,LmPK inh,AmpC inh no detg
Cc1ccc(NC(=O)c2cc(C)n(-c3ccccc3)c2C)cc1,-[11.6 µM],?,-,?,-
CN(C)c1cccc(NC(=O)C2Cc3c(-c4ccc(Cl)cc4)ccnc3O2)c1 (configuration not stated),25.1µM,.,.,.,.
Cc1ccc(C)c(N=Nc2ccc(O)c3ncccc23)c1,-,-,-,-,-
Cc1nonc1C(=O)N/N=C/c1ccncc1,-,-,-,15.8µM,-
COC(=O)C1CCN(C2CN(Cc3ccc(F)cc3)S(=O)(=O)C2)CC1 (configuration not stated),-,.,.,.,.
COc1ccc(OCC(=O)Nc2nccs2)cc1,-,-,?,25.1µM,-
Cc1ccc(NC(=O)CSc2nc3nc(C)c(Cc4ccccc4)c(C)n3n2)cc1,.,.,-,.,.
CCc1ccc(C2CC(c3ccc(F)cc3)Nc3nc(N)nn32)cc1 (configuration not stated),-,-,-,-,4.5µM
COc1ccc2nc(-c3ccccc3)[nH]c2c1,-,?,?,15.8µM,-
O=c1ncccn1C1OC(CO)C(O)C1O (configuration not stated),-,.,.,.,.
COc1ccc(CN2CCC(N3CC(C)OC(C)C3)CC2)c(OC)c1OC (configuration not stated),13µM,?,?,-,-
